High-throughput results deposited in PubChem BioAssay by several laboratories.
This is a sample that favours compounds with a hit; in the whole collection about 2.2% have one here.
TROY signal inh: blocks TROY-dependent signaling in reporter cells; Q293 LMP1-TROYcd NF-kB luciferase reporter, 4 h; inhibition, % at 10 µM; 360,000 tested, 0.98% active;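 active = compounds whose plate-normalised and pattern-corrected inhibition of the luciferase reporter signal at the single screening dose is 50% or more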
TWEAK-Fn14 inh: TWEAK-Fn14 signaling inhibition; TWEAK-stimulated Fn14 reporter cells, luciferase luminescence, 8 h; inhibition, % at 10 µM; 360,000 tested, 2% active; in the data active = inhibition above about 50%
HSP90 refold inh: inhibitors of HSP90 luciferase refolding in rabbit reticulocyte lysate; inhibition, % at 5.6 µM; 290,000 tested, 0.91% active; luciferase refolding luminescence, 3 h; AID 1789;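 active = inhibition above the screen-wide mean plus 3 SD, computed separately per campaign, cut at about 16% in these data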;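 also: 0% = DMSO wells and 100% = 60 µM geldanamycin wells; inhibitors lower the luminescence because luciferase stays unfolded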
LGR2 inh: Drosophila LGR2 receptor signaling inhibition | HEK293 LGR2, CRE-luciferase, bursicon-stimulated, 4 h | AID 720647 | inhibition, % at 9.99 µM | 380,000 tested, 0.35% active;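 active = drop in luminescence signal, shown as inhibition above about 50% in the replicate tests, limit read from the data, passing the limit was not always enough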;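 also: agonist challenge used bursicon conditioned medium at about half maximal strength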
Active calls of the source: *; x = no result shown.

SMILES	TROY signal inh	TWEAK-Fn14 inh	HSP90 refold inh	LGR2 inh
CCCOc1ccc(F)cc1-c1cc(C(=O)NCc2cc(C(F)(F)F)cc(C(F)(F)F)c2)[nH]n1	23	53*	x	x
Cc1ccc(C)c(NC(=O)CCC(=O)N/N=C/c2ccc[nH]2)c1	-39	-2	2	9
COc1cc(NC(=O)Cc2cccs2)ccc1-n1cnnn1	x	91*	-1	x
O=C(O)C(=Cc1cccc([N+](=O)[O-])c1)c1ccccc1	7	-19	x	10
Cc1ccc(C(=O)O)cc1-n1c(C)cc(C=O)c1C	17	2	0	22
CCC(=O)N1CC2(C1)[C@H](c1ccc(-c3cccc(OC)c3)cc1)[C@@H](CO)N2C(C)=O	x	x	x	1
C(CCN1CCOCC1)CN1CCOCC1	64*	-9	x	3
C/C(=C/CCC(C)[C@H]1CC[C@@]2(C)C3=C(CC[C@]12C)[C@@]1(C)CCC(=O)C(C)(C)[C@@H]1CC3)C(=O)O (stereo partly drawn)	53*	10	4	x
O=c1cc(-c2ccc3c(c2)OCO3)oc2ccccc12	-66	-22	5	-81
Nc1ccc(C(=O)Nc2cccc3ncccc23)cc1	-8	6	-2	6
O=C(C[C@@H]1C=C[C@H](NS(=O)(=O)c2ccc(F)cc2)[C@@H](CO)O1)N1CCC(Cc2ccccc2)CC1	x	x	x	0
COCCNC(=O)C[C@@H]1CC[C@@H]2[C@H](COC[C@@H](O)CN2Cc2cccc(-c3ccncc3)c2)O1	x	x	x	11
Cc1nc(N)sc1-c1csc(Nc2ccc(Cl)cn2)n1	-13	16	12	-9
O=C(C#Cc1cccc([N+](=O)[O-])c1)c1ccccc1	63*	66*	-2	x
O=C(C1=C(c2ccccc2)C(=O)c2ccccc2C1=O)c1ccccc1	62*	97*	74*	x
O=C1C(=Cc2ccc(F)cc2)CCc2ccccc21	27	70*	x	-13
COC(=O)C(=C/C(C)=C/c1cccnc1)C(=O)OC	42	65*	1	28
O=S(=O)(c1ccc(-c2csc(Nc3ccc(Br)cc3)n2)cc1)N1CCCC1	36	61*	2	2
O=C(c1ccc(S(=O)(=O)Cc2ccccc2F)c([N+](=O)[O-])c1)N1CCCCCC1	28	37	-3	32
C[C@H](CO)N1C[C@H](C)[C@H](CN(C)S(=O)(=O)c2ccc(C#N)cc2)Oc2ncc(/C=C/c3ccccc3)cc2C1=O	x	x	x	4
Cc1cc2cc(CNC(=S)NCc3ccccc3)ccc2n1C	3	11	1	6
COc1ccc(/C=C/C(=O)N(C)C2CCCCC2)cc1Br	-31	-40	0	-18
Cc1ccc(Cl)cc1N1CCN(C(=O)c2ccc(CS(=O)Cc3ccc(Cl)cc3)o2)CC1 (stereo not drawn)	54*	10	5	6
COc1ccc(CNc2oc(COc3ccccc3)nc2C#N)cc1	-32	-1	1	x
CSc1nnc(-c2ccccc2N=Cc2c(C)[nH]n(-c3ccc4ccccc4c3)c2=O)c(=O)[nH]1	-33	-3	6	9
SMILES	TROY signal inh	TWEAK-Fn14 inh	HSP90 refold inh	LGR2 inh
Cc1ccc(NC(=O)CN(C(=O)N2CCN(C)CC2)S(=O)(=O)c2ccc(C)cc2)cc1	55*	-6	x	2
CC[C@H](C)Cc1cn([C@@H](CCCN=C(NC(=O)OC(C)(C)C)NC(=O)OC(C)(C)C)C(=O)NCCCCCCCCCCC(=O)N2CCN(C(=O)OC(C)(C)C)CC2)nn1	81*	60*	x	x
CC1(C)CC(=O)C2=C(C1)NC1=C(C(=O)c3ccccc31)C2c1cccnc1 (stereo not drawn)	15	3	0	-27
COc1ccc(OC)c(CNc2ccc3c(c2)CCC3)c1	51*	61*	1	-36
O=C(C[C@H]1CC[C@@H]2[C@H](COC[C@@H](O)CN2C(=O)Nc2ccc(F)cc2)O1)NCCc1ccccc1	x	x	x	13
CC(=O)c1c(C)oc2ccc(NS(=O)(=O)c3ccc(F)cc3C)cc12	33	56*	-3	-1
COCC(=O)Nc1ccc2c(c1)OC[C@@H](C)N(C(=O)c1ccccn1)C[C@@H](C)[C@H](OC)CN(C)C2=O	x	x	x	0
COc1ccc(Nc2oc(COc3ccc(OC)cc3)nc2C#N)cc1	9	86*	1	x
C[C@H](CO)N1C[C@H](C)[C@@H](CN(C)C(=O)Nc2ccc(C(F)(F)F)cc2)OCCCC[C@H](C)Oc2ccc(NC(=O)Nc3cccc4ccccc34)cc2C1=O	x	x	x	-5
Oc1ccc(-c2cc(-c3ccc(O)cc3)nc(-c3ccccc3)n2)cc1	54*	44	0	12
O=C(C[C@H]1CC[C@H]2[C@@H](COC[C@@H](O)CN2Cc2ccccc2)O1)NCc1ccccc1Cl	x	x	x	4
CC(=O)NC1CC2CCCC(C1)N2S(=O)(=O)c1cccc(F)c1 (stereo not drawn)	0	104*	2	x
CCCCCN1C=CC(=C2C(=O)c3ccccc3C2=O)C=C1	78*	77*	80*	104*
